Screens (PubChem BioAssay)
Myc binder: binders of human c-Myc; P01106; actives 1.5% (n = 17,000); small molecule microarray, His-c-Myc binding, anti-His fluorescence; AID 624141; calls only;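 active means spot fluorescence over background with P-value below 7% in all four replicate spots, showing protein binding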
STAT3 SMM: binders of human STAT3; AID 624138; actives 0.2% (n = 17,000); calls only; P40763; Small molecule microarray, His-STAT3 binding, anti-His fluorescence;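 active means compounds whose four printed spots each show fluorescence over background unusually high for their array block, chance value under 7%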
Target sequence (P40763 whole entry, looked up): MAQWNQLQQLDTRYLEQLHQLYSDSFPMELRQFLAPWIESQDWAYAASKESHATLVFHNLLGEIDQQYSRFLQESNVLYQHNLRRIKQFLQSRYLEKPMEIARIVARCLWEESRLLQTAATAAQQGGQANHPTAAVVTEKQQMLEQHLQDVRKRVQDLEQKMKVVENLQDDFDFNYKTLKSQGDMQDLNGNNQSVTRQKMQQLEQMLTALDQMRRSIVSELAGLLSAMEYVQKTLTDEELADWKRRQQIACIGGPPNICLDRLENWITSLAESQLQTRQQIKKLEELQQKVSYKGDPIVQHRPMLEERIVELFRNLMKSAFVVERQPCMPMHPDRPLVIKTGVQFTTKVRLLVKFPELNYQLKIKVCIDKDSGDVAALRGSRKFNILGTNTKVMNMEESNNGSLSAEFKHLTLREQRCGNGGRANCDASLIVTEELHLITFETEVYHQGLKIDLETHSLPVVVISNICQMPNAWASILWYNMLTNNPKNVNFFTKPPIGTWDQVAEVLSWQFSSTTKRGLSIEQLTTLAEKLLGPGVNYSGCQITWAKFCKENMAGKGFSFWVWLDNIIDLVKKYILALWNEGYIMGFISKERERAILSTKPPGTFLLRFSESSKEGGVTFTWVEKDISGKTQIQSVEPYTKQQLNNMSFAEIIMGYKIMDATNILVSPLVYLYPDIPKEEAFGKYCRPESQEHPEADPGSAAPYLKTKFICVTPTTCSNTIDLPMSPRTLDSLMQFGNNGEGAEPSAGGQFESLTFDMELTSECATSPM
p53 mut binder: binders of human mutant p53; small molecule microarray binding, anti-GST fluorescence; calls only; actives 0.4% (n = 17,000); AID 624136;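 active means compounds whose four printed spots each glow above background more than chance allows, each with a p-value under 7%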
NFkB SMM: NF-kappa-B p105 (human) binding | calls only | Small molecule microarray, anti-His fluorescence binding | actives 1.3% (n = 17,000) | P19838 | AID 624139;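 active means spot fluorescence over background significantly raised, with a chance value under 7% in all four replicate spots of the compound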;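 further: probe protein is his-tagged human p50 processed subunit at 1 µg/ml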
Calls only; . = inactive; + = active, no number. Sampled rows, rich in hits. Any-hit rate of the full collection: about 2.5%.

SMILES | Myc binder | STAT3 SMM | p53 mut binder | NFkB SMM
CCCN(C)C[C@H]1OCCCC[C@@H](C)Oc2ccc(NS(=O)(=O)c3ccc(Cl)cc3)cc2C(=O)N([C@@H](C)CO)C[C@H]1C | . | . | . | .
C[C@@H]1CCCCO[C@@H](CN(C)C(=O)Nc2ccc(C(F)(F)F)cc2)[C@H](C)CN([C@@H](C)CO)C(=O)c2cc(NS(C)(=O)=O)ccc2O1 | + | . | . | .
C[C@H](CO)N1C[C@H](C)[C@H](CN(C)S(C)(=O)=O)OCCCC[C@H](C)Oc2ccc(NS(=O)(=O)c3ccccc3)cc2C1=O | . | . | . | +
CC(C)C(NS(=O)(=O)c1c(Cl)cccc1Cl)C(=O)O (configuration not stated) | . | . | . | .
CCc1ccc(S(=O)(=O)NCC(=O)O)cc1 | + | . | . | +
COc1ccc(NC(=O)N(C)C[C@@H]2Oc3ncc(-c4cccc(C(F)(F)F)c4)cc3C(=O)N([C@H](C)CO)C[C@@H]2C)cc1 | . | . | . | .
C[C@H](CO)N1C[C@H](C)[C@@H](CN(C)Cc2ccc(C(F)(F)F)cc2)Oc2c(NS(C)(=O)=O)cccc2C1=O | . | . | . | .
C[C@@H]1CCCCO[C@@H](CN(C)C(=O)CCC(F)(F)F)[C@@H](C)CN([C@H](C)CO)C(=O)c2cc(NS(=O)(=O)c3ccccc3)ccc2O1 | . | . | . | .
C[C@H](CO)N1C[C@H](C)[C@@H](CN(C)C(=O)CCC(F)(F)F)OCCCC[C@H](C)Oc2ccc(NS(=O)(=O)c3ccc(F)cc3)cc2C1=O | + | . | . | +
COc1ccc(S(=O)(=O)N(C)C[C@H]2Oc3c(NC(=O)c4nc5ccccc5s4)cccc3C(=O)N([C@H](C)CO)C[C@H]2C)cc1 | . | . | . | .
COC(=O)c1c(NC(=S)NCc2ccco2)sc2c1CCC(C)C2 (configuration not stated) | . | . | . | .
C[C@@H]1CN([C@H](C)CO)C(=O)c2cc(NC(=O)CCC(F)(F)F)ccc2O[C@@H](C)CCCCO[C@H]1CN(C)C(=O)CCC(F)(F)F | + | . | . | +
C[C@H](CO)N1C[C@H](C)[C@H](CN(C)S(=O)(=O)c2ccccc2)Oc2ncc(C#Cc3ccc(C(F)(F)F)cc3)cc2C1=O | + | . | . | .
Cc1cccc(NC(=O)c2cc(NC(=O)CCC(=O)O)ccc2N2CCOCC2)c1 | . | . | . | .
O=C(Nc1sc2c(c1C(=O)NCc1ccco1)CCC2)c1sc2ccccc2c1Cl | + | . | . | .
C[C@H]1CN([C@@H](C)CO)C(=O)c2cccc(NC(=O)Nc3ccc(C(F)(F)F)cc3)c2O[C@@H]1CN(C)C(=O)NC1CCCCC1 | . | + | . | .
CCCN(C)C[C@H]1OCCCC[C@H](C)Oc2ccc(NS(=O)(=O)c3ccc(OC)cc3)cc2C(=O)N([C@H](C)CO)C[C@H]1C | . | . | + | .
C[C@H]1CN([C@@H](C)CO)C(=O)c2cccc(NC(=O)NC3CCCCC3)c2O[C@H]1CN(C)S(=O)(=O)c1ccc(Cl)cc1 | + | . | . | .
C[C@@H]1CCCCO[C@H](CN(C)C(=O)Nc2ccc(C(F)(F)F)cc2)[C@H](C)CN([C@@H](C)CO)C(=O)c2cc(NS(C)(=O)=O)ccc2O1 | . | + | . | .
C[C@@H]1CN([C@@H](C)CO)C(=O)c2cc(NC(=O)c3ccncc3)ccc2O[C@@H](C)CCCCO[C@@H]1CN(C)C(=O)CCC(F)(F)F | . | . | . | +
C[C@H]1CCCCO[C@H](CN(C)C(=O)Nc2ccc(C(F)(F)F)cc2)[C@@H](C)CN([C@@H](C)CO)C(=O)c2cc(NS(C)(=O)=O)ccc2O1 | + | + | . | +
C[C@H](CO)N1C[C@H](C)[C@@H](CN(C)C(=O)CCC(F)(F)F)OCCCC[C@H](C)Oc2ccc(NS(=O)(=O)c3ccccc3)cc2C1=O | . | . | . | .
CC(C)[C@@H]1NC(=O)[C@@H](Cc2c[nH]c3ccccc23)n2c1nc1ccccc1c2=O | . | . | . | .
C[C@@H]1CN([C@@H](C)CO)C(=O)c2cc(NC(=O)Cc3ccccc3)ccc2O[C@@H](C)CCCCO[C@@H]1CN(C)C(=O)CCC(F)(F)F | . | . | . | .
C[C@H](CO)N1C[C@H](C)[C@H](CN(C)C(=O)Nc2ccccc2)Oc2ncc(-c3cccc(C(F)(F)F)c3)cc2C1=O | + | . | . | +
SMILES | Myc binder | STAT3 SMM | p53 mut binder | NFkB SMM
CC(C)NC(=O)Nc1ccc2c(c1)C(=O)N([C@@H](C)CO)C[C@@H](C)[C@H](CN(C)C(=O)CCCN(C)C)OCCCC[C@H](C)O2 | . | . | . | .
CC(C)OC(=O)CSc1nc2c(c(-c3ccccc3)c1C#N)CCC2 | . | . | . | .
COC(=O)c1ccc(C(=O)OC)c(NC(=O)c2cnn3cccnc23)c1 | . | . | . | .
C[C@@H]1CCCCO[C@@H](CN(C)C(=O)Nc2ccc(C(F)(F)F)cc2)[C@@H](C)CN([C@H](C)CO)C(=O)c2cc(NS(C)(=O)=O)ccc2O1 | . | . | . | .
C[C@@H]1CCCCO[C@H](CN(C)C(=O)CCC(F)(F)F)[C@H](C)CN([C@@H](C)CO)C(=O)c2cc(NC(=O)Cc3ccccc3)ccc2O1 | + | . | . | +
C[C@H](CO)N1C[C@H](C)[C@H](CN(C)C(=O)C2CCCCC2)OCCCC[C@H](C)Oc2ccc(NS(=O)(=O)c3cccs3)cc2C1=O | . | + | . | .
C[C@@H]1CN([C@@H](C)CO)C(=O)c2cc(NS(=O)(=O)c3ccccc3)ccc2O[C@@H](C)CCCCO[C@@H]1CN(C)C(=O)C1CCCCC1 | . | + | . | .
C[C@@H]1CCCCO[C@@H](CN(C)S(C)(=O)=O)[C@@H](C)CN([C@@H](C)CO)C(=O)c2cc(NS(=O)(=O)c3ccccc3)ccc2O1 | . | . | . | .
C[C@@H]1CCCCO[C@@H](CN(C)C(=O)Nc2ccc(C(F)(F)F)cc2)[C@H](C)CN([C@H](C)CO)C(=O)c2cc(NS(C)(=O)=O)ccc2O1 | . | . | . | .
C[C@H](CO)N1C[C@H](C)[C@@H](CN(C)C(=O)CCC(F)(F)F)OCCCC[C@H](C)Oc2ccc(NC(=O)CCC(F)(F)F)cc2C1=O | . | . | . | .
Cc1ccc(S(=O)(=O)Nc2ccc3c(c2)C(=O)N([C@@H](C)CO)C[C@H](C)[C@@H](CN(C)C(=O)CCC(F)(F)F)OCCCC[C@H](C)O3)cc1 | . | . | . | +
CC(C)NC(=O)N(C)C[C@H]1OCCCC[C@H](C)Oc2ccc(NC(=O)CCC(F)(F)F)cc2C(=O)N([C@H](C)CO)C[C@@H]1C | + | . | . | +
C[C@@H]1CN([C@@H](C)CO)C(=O)c2cc(NC(=O)CCC(F)(F)F)ccc2O[C@@H](C)CCCCO[C@@H]1CN(C)C(=O)CCC(F)(F)F | + | . | . | +
C[C@H](CO)N1C[C@H](C)[C@H](CN(C)C(=O)CCC(F)(F)F)OCCCC[C@H](C)Oc2ccc(NS(=O)(=O)c3ccccc3)cc2C1=O | + | . | . | +
C[C@@H]1CCCCO[C@H](CN(C)C(=O)CCC(F)(F)F)[C@@H](C)CN([C@@H](C)CO)C(=O)c2cc(NC(=O)CCC(F)(F)F)ccc2O1 | . | . | . | .
